The nature of assay [1]: ATG_TCF_b_cat_CIS: Attagene CIS-FACTORIAL HepG2 Assay for human T-Cell-Factor with beta-catenin (TCF/b-cat) (AID 2282965). Conditions: HepG2 TCF/beta-catenin cis-reporter transcription, actives raise or lower the signal. Put shortly:
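In this cis-format system, transfected HepG2 cells report endogenous transcription factor activity. Readout after 24 h exposure is reporter transcript abundance from RT-PCR and capillary electrophoresis, analysed for gain or loss of signal versus DMSO.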

Assay [2] in a line: ATG_TAL_CIS: Attagene CIS-FACTORIAL HepG2 Assay for human TAL Basal Promoter (AID 2282966).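 Note: background control endpoint measuring basal TAL promoter reporter mRNA not a specific factor.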 Conditions: HepG2 Attagene cis-factorial TAL promoter reporter; actives raise or lower the signal. In outline:
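Steps: transfect HepG2 with multiple reporter transcription units; dose 24 h; isolate RNA, reverse-transcribe, PCR-amplify, label with 6-FAM, digest with HpaI; resolve by capillary electrophoresis. Bidirectional fitting against DMSO baseline.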

Assay [3] in a line: ATG_TGFb_CIS: Attagene CIS-FACTORIAL HepG2 Assay for human Transforming Growth Factor (TGF) (AID 2282967). The following applies: HepG2 Attagene CIS TGFb reporter, mRNA transcription; actives raise or lower the signal. Put shortly:
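Bidirectional fitting relative to DMSO gave the endpoint. Underlying data: reporter mRNA from HepG2 cells carrying transiently transfected cis-regulated reporter constructs, harvested 24 h after dosing and analyzed by RT-PCR and capillary electrophoresis.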

Assay [4] is described as follows: ATG_VDRE_CIS: Attagene CIS-FACTORIAL HepG2 Assay for human Vitamin D Receptor Element (VDRE) (AID 2282968). Conditions: HepG2 VDRE cis-reporter transcription, actives raise or lower the signal. In outline: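 HepG2 cells transiently transfected with cis-element reporter units, dosed 24 h; reporter mRNA measured by RT-PCR, 6-FAM labeling, HpaI digestion and capillary electrophoresis. Activity fitted bidirectionally against DMSO baseline.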

Assay [5] has as its target Estrogen receptor (Homo sapiens) (UniProt P03372). Nature of the assay: ATG_ERa_TRANS: Attagene TRANS-FACTORIAL HepG2 Assay for human Estrogen Receptor alpha (ERa) (AID 2282970; active = hit-call score of the fitted dose curve at least 0.9, where 1 is the maximum). Conditions: HepG2 Attagene TRANS ERa GAL4 reporter, mRNA. In outline:
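Multiplexed cell-based reporter format in HepG2: chimeric ERa-Gal4 protein drives GAL4-UAS reporter transcription. Fluorescent reporter mRNA quantified by capillary electrophoresis 24 hours after dosing; endpoint fitted as signal gain against DMSO.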

Assay [6] has as its target X-box-binding protein 1 (Homo sapiens) (UniProt P17861). As to the kind of experiment: ATG_Xbp1_CIS: Attagene CIS-FACTORIAL HepG2 Assay for human X-box Binding Protein 1 (XBP1) (AID 2282972). Conditions: HepG2 XBP1 cis-element reporter, Attagene multiplex; actives raise or lower the signal. In outline: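 HepG2 cells transiently transfected with cis-regulated multiple reporter transcription units; endogenous transcription factor activity measured 24 hours after chemical dosing. Reporter mRNA quantified by RT-PCR, 6-FAM primer extension, HpaI digestion and capillary electrophoresis; bidirectional fitting versus DMSO.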

The nature of assay [7]: ATG_GAL4_TRANS: Attagene TRANS-FACTORIAL HepG2 Assay for GAL4 (Internal Marker) (AID 2282976; active = hit-call score of the fitted dose curve at least 0.9, where 1 is the maximum). The following applies: HepG2 Attagene TRANS GAL4 internal marker reporter. Put shortly:
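Liver HepG2 line bearing multiplexed GAL4-UAS reporter constructs; 24 h chemical treatment. Transcripts were quantified as fluorescent fragments on capillary electrophoresis after RT-PCR and HpaI cut, with activity fitted upward from DMSO.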

Assay [8] deals with Steroid hormone receptor ERR1 (Homo sapiens) (UniProt P11474). Nature of the assay: ATG_ERRa_TRANS: Attagene TRANS-FACTORIAL HepG2 Assay for human Estrogen-Related Receptor alpha (ERRa) (AID 2282971; active = hit-call score of the fitted dose curve at least 0.9, where 1 is the maximum). Conditions: HepG2 Attagene TRANS reporter, ERRa transactivation. Put shortly: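 Signal gain relative to DMSO for an ERRa-Gal4 chimeric receptor, read as reporter mRNA by RT-PCR/capillary electrophoresis. Human HepG2 liver cells, transient multiplex reporter transfection, 24 h chemical exposure.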
Steroid hormone receptor ERR1 (Homo sapiens), sequence (P11474 whole entry, looked up, the tested form may be a part): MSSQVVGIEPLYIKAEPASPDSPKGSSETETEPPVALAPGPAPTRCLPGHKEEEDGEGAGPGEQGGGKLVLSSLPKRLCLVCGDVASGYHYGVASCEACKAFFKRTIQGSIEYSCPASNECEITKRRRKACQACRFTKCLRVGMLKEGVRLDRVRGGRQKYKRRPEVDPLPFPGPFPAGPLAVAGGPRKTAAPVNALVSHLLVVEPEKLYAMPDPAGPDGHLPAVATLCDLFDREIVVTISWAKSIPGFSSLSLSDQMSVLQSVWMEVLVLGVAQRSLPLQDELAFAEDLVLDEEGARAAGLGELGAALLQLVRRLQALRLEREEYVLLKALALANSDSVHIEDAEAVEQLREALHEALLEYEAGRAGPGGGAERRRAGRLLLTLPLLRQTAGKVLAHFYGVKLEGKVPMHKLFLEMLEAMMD

Assay [9] can be described thus: ATG_M_19_TRANS: Attagene TRANS-FACTORIAL HepG2 Assay for M19 Transcription Factor (Internal Marker) (AID 2282974; active = hit-call score of the fitted dose curve at least 0.9, where 1 is the maximum). The following applies: HepG2 Attagene TRANS-FACTORIAL M19 internal marker reporter. In outline:
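HepG2 transiently transfected with GAL4-UAS multiplex reporter constructs, exposed 24 h; reporter RNA quantified by RT-PCR, 6-FAM labeling, HpaI digestion and capillary electrophoresis; internal background marker fitted upward versus DMSO.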

Assay [10] deals with Nuclear receptor subfamily 1 group I member 3 (Homo sapiens) (UniProt Q14994). As to the kind of experiment: ATG_CAR_TRANS: Attagene TRANS-FACTORIAL HepG2 Assay for human Constitutive Androstane Receptor (CAR) (AID 2282969; active = hit-call score of the fitted dose curve at least 0.9, where 1 is the maximum;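 note: activators raise reporter mRNA above DMSO so AC50 marks induction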). Conditions: HepG2 Attagene TRANS-FACTORIAL CAR reporter. Put shortly: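 HepG2 cells transiently transfected with multiplexed GAL4-UAS reporter units expressing chimeric NR-Gal4 proteins; compound exposure 24 h. Reporter mRNA measured by RT-PCR, 6-FAM labelling, HpaI digestion and capillary electrophoresis; gain-of-signal fitted against DMSO baseline.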
Nuclear receptor subfamily 1 group I member 3 (Homo sapiens), sequence (Q14994 whole entry, looked up, the tested form may be a part): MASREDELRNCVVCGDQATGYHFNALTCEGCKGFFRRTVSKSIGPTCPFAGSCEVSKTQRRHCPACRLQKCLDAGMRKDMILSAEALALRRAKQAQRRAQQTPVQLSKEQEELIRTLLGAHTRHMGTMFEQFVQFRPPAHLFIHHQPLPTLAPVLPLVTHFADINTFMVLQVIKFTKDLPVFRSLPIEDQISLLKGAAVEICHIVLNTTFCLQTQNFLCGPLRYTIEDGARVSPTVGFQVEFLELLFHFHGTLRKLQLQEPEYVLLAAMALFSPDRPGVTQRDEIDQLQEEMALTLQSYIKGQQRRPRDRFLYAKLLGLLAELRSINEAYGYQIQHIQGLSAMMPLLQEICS

A word on the AC50: it is the concentration giving half of the maximal activity seen.

Results filed as inconclusive are left out. Calls of active or inactive are those of the source. Rule for the calls, unless noted: active = hit-call score of the fitted dose curve at least 0.9, where 1 is the maximum; inactive = score below 0.9.

Estrogen receptor (Homo sapiens), sequence (P03372 whole entry, looked up, the tested form may be a part): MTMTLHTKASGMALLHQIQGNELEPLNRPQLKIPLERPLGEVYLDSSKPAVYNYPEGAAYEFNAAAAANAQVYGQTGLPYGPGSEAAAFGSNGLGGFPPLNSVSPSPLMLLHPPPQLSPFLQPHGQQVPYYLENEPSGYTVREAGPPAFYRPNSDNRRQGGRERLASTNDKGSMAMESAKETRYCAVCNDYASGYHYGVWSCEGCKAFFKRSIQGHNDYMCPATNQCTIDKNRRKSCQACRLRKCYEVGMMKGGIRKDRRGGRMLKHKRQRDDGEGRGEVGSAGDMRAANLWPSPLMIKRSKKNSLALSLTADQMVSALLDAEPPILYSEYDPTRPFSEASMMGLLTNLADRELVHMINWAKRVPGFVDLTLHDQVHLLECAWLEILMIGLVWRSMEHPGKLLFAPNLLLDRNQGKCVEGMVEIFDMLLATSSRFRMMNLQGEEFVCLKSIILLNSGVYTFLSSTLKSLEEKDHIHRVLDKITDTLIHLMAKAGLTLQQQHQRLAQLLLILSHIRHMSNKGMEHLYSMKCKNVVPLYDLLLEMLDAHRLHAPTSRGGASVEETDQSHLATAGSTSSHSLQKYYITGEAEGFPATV
X-box-binding protein 1 (Homo sapiens), sequence (P17861 whole entry, looked up): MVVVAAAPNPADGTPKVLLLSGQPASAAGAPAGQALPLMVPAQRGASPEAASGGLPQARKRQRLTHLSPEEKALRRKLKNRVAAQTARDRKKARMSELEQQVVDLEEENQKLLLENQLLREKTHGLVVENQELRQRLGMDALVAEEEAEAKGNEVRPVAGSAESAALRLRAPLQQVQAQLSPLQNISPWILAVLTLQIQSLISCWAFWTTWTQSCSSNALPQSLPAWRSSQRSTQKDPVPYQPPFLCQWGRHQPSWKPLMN

`Cc1ccc(S(=O)(=O)C(I)I)cc1`: the AC50 in assay [1] was 8.97 µM (active); in assay [4] it was 9.01 µM (active); in assay [6] it was 7.84 µM (active). In addition, the call in [2], in assay [3] and in [5] was inactive.

On to `O=C(O)CCC(F)(F)C(F)(F)C(F)(F)C(F)(F)C(F)(F)C(F)(F)C(F)(F)F`, for which, in assay [1], the AC50 is 150 µM (active). The compound was classed as inactive in [2], in assay [3], in assay [4], in assay [5] and in assay [6].

For the compound `CCc1cccc(C)c1N(C(=O)C(=O)O)C(C)COC` (stereo not given), the call in assay [1], in assay [2], in assay [3], in [4], in [5] and in assay [6] was inactive.

With `O=C1C=CC(=O)N1c1ccc(Cc2ccc(N3C(=O)C=CC3=O)cc2)cc1`, the outcome in assay [1] and in [4] was inactive. The AC50 in [2] was 56.8 µM (active); in [3] it was 41.6 µM (active); in [6], 42.6 µM (active).

Regarding `OCCC(O)CO` (stereo not given), the compound was called inactive in assay [1], in [2], in assay [3], in assay [4], in [5] and in assay [6]. Also, in [7], the result was inactive.

Consider `c1ccc(C[P+](c2ccccc2)(c2ccccc2)c2ccccc2)cc1`, for which the compound was classed as inactive in [1], in [2], in [3], in assay [4], in assay [8] and in [9]. Also, the compound was called inactive in [7]. The AC50 in assay [6] was 53.4 µM (active).

Regarding `O=c1[nH]cccc1O`, the compound was called inactive in assay [1], in assay [2], in assay [3], in assay [4] and in assay [8].

With `CCOC(=O)CCC(C)=O`, the compound was called inactive in assay [1], in assay [2], in assay [3], in [4], in [5] and in assay [6]. For the same compound, the compound was classed as inactive in [9] and in assay [7].

Turning to `CCN(CCO)S(=O)(=O)C(F)(F)C(F)(F)C(F)(F)C(F)(F)C(F)(F)C(F)(F)C(F)(F)C(F)(F)F`, the result in assay [1], in assay [2], in [3], in assay [4] and in assay [5] was inactive. In [6], the AC50 is 29.8 µM (active).

On to `CC(C)(C)c1cc(CCC(=O)NCCCCCCNC(=O)CCc2cc(C(C)(C)C)c(O)c(C(C)(C)C)c2)cc(C(C)(C)C)c1O`, for which the result in [1], in assay [2], in [3], in assay [5] and in assay [6] was inactive. The AC50 in assay [4] is 0.811 µM (active).

In the case of `Nc1cc([N+](=O)[O-])cc(Cl)c1O`, the compound was classed as inactive in [1], in assay [2], in [3], in [4], in assay [5] and in assay [7].

On to `CCN=c1cc2oc3cc(NCC)c(C)cc3c(-c3ccccc3C(=O)OCC)c-2cc1C`, for which the figures for the AC50 in [1] and in [6] were 7.34 µM (active) and 11.1 µM (active), respectively. Also, the outcome in [2], in [3] and in assay [4] was inactive.

As to `O=C(O)C(F)(F)C(F)(F)C(F)(F)C(=O)O`, the compound was called inactive in assay [1], in assay [2], in assay [3], in [4], in assay [5] and in assay [9].

On to `CCCCCCCCCc1ccc(OCCO)cc1`, for which the AC50 in assay [1] is 21.5 µM (active). Moreover, the result in [2], in assay [3], in assay [4], in assay [5] and in [9] was inactive.

`CO[Si](C)(CCC(F)(F)C(F)(F)C(F)(F)C(F)(F)C(F)(F)C(F)(F)F)OC`: the call in assay [1], in assay [2], in [3], in assay [4], in assay [5] and in assay [6] was inactive.

As for `C#CC(O)CCC` (stereo not given), the compound was called inactive in assay [1], in assay [2], in [3], in assay [4], in assay [8] and in [6]. Besides, in [9], the result was inactive.

Turning to `CCC(C)CO` (stereo not given), the outcome in assay [1], in assay [2], in assay [3], in assay [4], in assay [8] and in [6] was inactive.

Regarding `COCCC(=O)OC`, the compound was called inactive in [1], in assay [2], in assay [3], in assay [4], in [5] and in assay [6].

As to `CCOC(OCC)OCC`, the compound was classed as inactive in assay [1], in [2], in [3], in [4] and in assay [6].

As to `C=C(C)C(=O)OCC(F)(F)C(F)(F)C(F)(F)C(F)F`, the outcome in assay [1], in assay [2], in assay [3], in assay [5], in assay [8] and in assay [6] was inactive. In addition, the outcome in [9] was inactive.

Regarding `CC(=O)c1ccccc1N`, the compound was classed as inactive in [1], in assay [2], in assay [3], in assay [6] and in assay [7].

Regarding `CNS(=O)(=O)C(F)(F)C(F)(F)C(F)(F)C(F)(F)C(F)(F)C(F)(F)C(F)(F)C(F)(F)F`, the compound was called inactive in [1], in assay [2], in assay [3], in [8], in assay [6] and in assay [9]. Further, in assay [5], the AC50 was 9.26 µM (active).

`Brc1nc2ccccc2s1`: the compound was classed as inactive in assay [1], in assay [2], in assay [3], in assay [5] and in assay [7].

For the compound `CC(C)C(=O)OCc1ccccc1`, the call in assay [1], in [2], in assay [3] and in [6] was inactive.

Consider `CCCCCCCCn1sc(Cl)c(Cl)c1=O`, for which the result in assay [1], in assay [2], in [3], in assay [10], in [5] and in assay [6] was inactive.

On to `NS(=O)(=O)C(F)(F)C(F)(F)C(F)(F)C(F)(F)C(F)(F)C(F)(F)F`, for which the outcome in [1], in [2], in [10] and in [6] was inactive. The AC50 is 36.4 µM (active) in [4] and 13.9 µM (active) in [5].

As to `O=S(=O)(OCC(F)(F)F)C(F)(F)C(F)(F)C(F)(F)C(F)(F)F`, the AC50 in assay [1] is 104 µM (active); in assay [2], 150 µM (active). The result in assay [3], in assay [10], in assay [8] and in [9] was inactive.

Consider `OCC1CCCO1` (stereo not given), for which the compound was classed as inactive in assay [1], in assay [2] and in [4].

For `Cc1ccc(O)cn1`, the compound was called inactive in [1], in assay [2], in [3], in assay [10], in assay [8] and in assay [7].

`Oc1ccc2c(c1)CCC2`: the compound was classed as inactive in assay [1], in assay [2], in [3], in assay [8], in [6] and in [7]. The AC50 in assay [5] was 22.6 µM (active).

As to `O=S(=O)(O)c1ccc(Cl)cc1`, the compound was classed as inactive in assay [1], in [2], in assay [3], in assay [10], in [5] and in assay [6]. Besides, the result in assay [7] was inactive.

These data come from PubChem BioAssay (EPA / NIEHS).
